Measurements from PubChem BioAssay.
Results filed as inconclusive are left out. Active and inactive are the calls of the source.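 The calls were made as follows, unless noted: active = binding below the plate cutoff, the plate median minus 3 SD, with a reading above zero; inconclusive = below the plate cutoff but reading exactly zero; inactive = the rest.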

Key:
[1] = rapamycin-like changes in RPL19A-GFP expression – cell-based, S. cerevisiae, multiplex flow cytometry, primary screen (AID 1862; in the data active = percent of DMSO control GFP below about 86%;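 also: lower values mimic rapamycin by blocking the RPL19A rise seen in DMSO cells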); settings: S. cerevisiae RPL19A-GFP strain, flow cytometry fluorescence, 3 h; at 10 µM; stronger effect = lower value
[2] = TOR pathway GLN3 branch reporter MEP2-GFP changes – S. cerevisiae, multiplex flow cytometry, primary screen (AID 1867;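 active = GFP response, as percent of the DMSO control, above the screen-wide mean plus 3 SD, about 139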;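 also: median GFP channel fluorescence of barcode-gated MEP2-GFP cells measured by flow cytometry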); settings: S. cerevisiae MEP2-GFP strain, 3 h, at 10 µM, stronger effect = higher value, 100% means same as DMSO wells
[3] = TOR pathway RTG branch CIT2 reporter changes – S. cerevisiae, GFP fusion, multiplex flow cytometry, primary screen (AID 1870;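 active = percent response above a set limit, the screen-wide mean plus 3 SD, cut at about 130% in these data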;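 also: barcoded CIT2-GFP strain pooled with four other GFP strains with rapamycin as positive control; median GFP fluorescence per well over plate mean of DMSO wells so 100% = DMSO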); settings: S. cerevisiae CIT2-GFP expression, 3 h, at 10 µM, stronger effect = higher value
[4] = TOR pathway LAP4-GFP level changes – S. cerevisiae, multiplex flow cytometry, primary screen (AID 1873;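 active = GFP signal, as percent of the solvent control, above the screen mean plus 3 SD, about 149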); settings: S. cerevisiae LAP4-GFP expression, 3 h, at 10 µM, stronger effect = higher value
[5] = yeast AGP1-GFP level changes, GLN3 branch – cell-based, multiplex flow cytometry, S. cerevisiae, primary screen (AID 1887;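 active = GFP signal above the screen-wide mean plus 3 SD, that is over about 124.5% of the solvent control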;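 also: AGP1-GFP fusion strain of S. cerevisiae within a five-strain barcoded multiplex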); settings: 3 h, at 10 µM, stronger effect = higher value
[6] = reduced mouse 2C T cell binding to pMHC/ICAM-1 vesicles – MLPCN validation set, flow cytometry, LFA-1/ICAM-1 modulator project, pilot screen (AID 2523;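 active = response below a set limit, under 55% cells CD8-positive and vesicle-bound, and CD8 cells' 90th-percentile brightness under 279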;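 as to vesicle binding response: mean PE anti-B7-1 fluorescence of CD8+ cells relative to row control; 100% = QL9-loaded vesicles with DMSO vehicle in the same plate row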); settings: 2C mouse CD8+ T cells, at 7 µM, stronger effect = lower value; double positive events: measured here: CD8+/vesicle+ event percentage
[7] = molecular target: Integrin beta-1 (Homo sapiens) + Integrin alpha-4 (Homo sapiens) (UniProt P13612+P05556); assay: alpha4beta1 integrin LIBS antibody binding reduction – U937 cells, HUTS-21 mAb, flow cytometry, validation set, VLA-4 allosteric modulator project, pilot screen (AID 2674;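 active = inhibition above 50%, about 3 SD of the validation set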;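 also: antibody binding induced by the VLA-4 ligand LDV present at three times its Kd; 0% = LDV ligand with antibody and no compound and 100% = antibody without LDV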); settings: HUTS-21 LIBS mAb binding, at 6.7 µM, stronger effect = higher value, binding induced by LDV ligand
[8] = calorie-restriction mimetic ROS inhibitors, yeast – validation compound set, pilot screen (AID 2706;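 active = superoxide response below 65% of plate, a cut near 3 SD across the whole screen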;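 also: yeast exposed to compound for one week at 30 degrees C before staining; 100% = mean of all compound wells on the same plate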); settings: S. cerevisiae aging, superoxide DHE fluorescence; at 10 µM; stronger effect = lower value
[9] = molecular target: Beta-adrenergic receptor kinase 1 (Homo sapiens) (UniProt P25098); assay: GRK2 binders displacing RNA aptamer, biochemical, validation, human GRK2, bead flow cytometry (AID 488806;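 active = aptamer binding inhibition above 30%, about 3 SD of noise from non-fluorescent compounds; inactive = inhibition at or below 30%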); settings: bead-bound GRK2, FAM-aptamer displacement, at 10 µM, stronger effect = higher value
[10] = molecular target: Beta-2 adrenergic receptor (Homo sapiens) (UniProt P07550); assay: agonist-induced loss of surface beta2AR – cell-based, FAP fluorogen, flow cytometry, validation set, pilot screen (AID 504459;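 active = percent response above 42, roughly 3 SD of non-fluorescent test compounds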;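 also: agonist-driven loss of surface beta2AR via internalization measured by FAP dye flow cytometry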); settings: Am2.2-beta2AR cells, at 10 µM, stronger effect = higher value
[11] = molecular target: AP-2 complex subunit beta (Homo sapiens) (UniProt P63010); assay: beta-arrestin/AP2 interaction blockers – biochemical, validation set, GST-AP2 beads, flow cytometry, pilot screen (AID 504541;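 active = inhibition above 54%, about 3 SD of non-fluorescent compounds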;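 also: AP2 carries R879A mutation and is captured from E. coli lysate; bead-bound FITC arrestin peptide fluorescence measuring arrestin peptide binding to AP2; 0% = DMSO wells and 100% = excess unlabeled arrestin peptide control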); settings: FITC arrestin peptide, at 10 µM, stronger effect = higher value, AP2 beta2 appendage fragment, R879A mutant
[12] = cytosolic pH regulators acting via V-ATPase – S. cerevisiae, pHLuorin, HTS validation (AID 504600; in the data active = response above about 15%;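 also: plate controls were DMSO for no effect and reference compound for full effect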); settings: V-ATPase proton transport, at 10 µM, stronger effect = higher value
[13] = test system: anti-desmoglein-3 scFv antibody binding to human DSG3; assay: blockers of pathogenic pemphigus antibody–desmoglein-3 binding – biochemical, validation compound set, bead-based, flow cytometry, pilot screen (AID 588368); settings: Protein G beads, DSG3-Fc, scFv-GFP binding, at 10 µM, stronger effect = lower value;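 also: signal is the median channel fluorescence of bead-bound GFP antibody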
[14] = Nile Red efflux blockade in pump-expressing yeast – validation compound set, multiplex, phenotypic, pilot screen (AID 588506;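 active = efflux inhibition above 0.42, the validation set average plus 4 SD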;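 also: Nile Red retained in cells so higher fluorescence means more efflux inhibition; 0 = negative control wells and 1 = enniatin B 25 µM full block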); settings: S. cerevisiae pump-expressing triplex, Nile Red efflux flow cytometry; at 10 µM; stronger effect = higher value; the pumps come from Candida albicans
[15] = molecular target: ATP-binding cassette sub-family B member 6 (Homo sapiens) (UniProt Q9NP58); assay: blockers of ABCB6-driven porphyrin uptake – K562-ABCB6 cells, flow cytometry, validation set, pilot screen (AID 588550;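 active = inhibition above the screen-wide mean plus 3 SD, about 51%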;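 also: 0% = DMSO wells and 100% = benzethonium chloride 70 µM positive control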); settings: K562-ABCB6 porphyrin accumulation, 1 h, at 10 µM, stronger effect = higher value
[16] = AML differentiation inducers, ER-HoxA9 marrow cells – cell-based, GFP/MAC1 double positive, flow cytometry, validation set, primary screen (AID 588685;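 active = differentiation response of at least 50%, scaled between solvent and reference control, from cells with both markers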;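 also: compound exposure lasts four days before antibody staining and flow analysis; 0% = DMSO wells and 100% = 5 µM fulvestrant positive control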); settings: stronger effect = higher value, normalized: vehicle 0, fulvestrant 100

Chain of Integrin beta-1 (Homo sapiens) + Integrin alpha-4 (Homo sapiens) (P05556 whole entry, looked up): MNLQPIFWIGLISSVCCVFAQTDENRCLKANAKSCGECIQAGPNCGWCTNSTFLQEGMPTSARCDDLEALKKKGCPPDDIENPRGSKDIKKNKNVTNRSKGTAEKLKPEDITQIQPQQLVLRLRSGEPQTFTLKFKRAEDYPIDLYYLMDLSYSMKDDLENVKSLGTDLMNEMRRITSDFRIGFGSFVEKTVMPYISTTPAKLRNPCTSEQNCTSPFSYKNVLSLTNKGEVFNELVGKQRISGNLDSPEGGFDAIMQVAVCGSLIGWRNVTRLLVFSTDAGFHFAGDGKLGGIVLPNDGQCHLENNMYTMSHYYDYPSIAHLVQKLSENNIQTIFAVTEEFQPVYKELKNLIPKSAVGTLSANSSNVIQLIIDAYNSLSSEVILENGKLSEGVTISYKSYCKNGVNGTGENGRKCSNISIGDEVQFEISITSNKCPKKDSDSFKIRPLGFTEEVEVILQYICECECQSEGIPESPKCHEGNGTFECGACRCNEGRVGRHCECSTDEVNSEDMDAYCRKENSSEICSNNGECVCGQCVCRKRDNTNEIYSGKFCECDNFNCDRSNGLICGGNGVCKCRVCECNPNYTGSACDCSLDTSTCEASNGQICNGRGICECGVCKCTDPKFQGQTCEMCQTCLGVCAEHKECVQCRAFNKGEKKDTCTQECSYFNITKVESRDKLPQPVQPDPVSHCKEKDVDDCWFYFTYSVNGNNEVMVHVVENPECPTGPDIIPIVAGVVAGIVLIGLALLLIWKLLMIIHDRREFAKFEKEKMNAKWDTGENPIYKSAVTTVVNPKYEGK
Chain of Integrin beta-1 (Homo sapiens) + Integrin alpha-4 (Homo sapiens) (P13612 whole entry, looked up): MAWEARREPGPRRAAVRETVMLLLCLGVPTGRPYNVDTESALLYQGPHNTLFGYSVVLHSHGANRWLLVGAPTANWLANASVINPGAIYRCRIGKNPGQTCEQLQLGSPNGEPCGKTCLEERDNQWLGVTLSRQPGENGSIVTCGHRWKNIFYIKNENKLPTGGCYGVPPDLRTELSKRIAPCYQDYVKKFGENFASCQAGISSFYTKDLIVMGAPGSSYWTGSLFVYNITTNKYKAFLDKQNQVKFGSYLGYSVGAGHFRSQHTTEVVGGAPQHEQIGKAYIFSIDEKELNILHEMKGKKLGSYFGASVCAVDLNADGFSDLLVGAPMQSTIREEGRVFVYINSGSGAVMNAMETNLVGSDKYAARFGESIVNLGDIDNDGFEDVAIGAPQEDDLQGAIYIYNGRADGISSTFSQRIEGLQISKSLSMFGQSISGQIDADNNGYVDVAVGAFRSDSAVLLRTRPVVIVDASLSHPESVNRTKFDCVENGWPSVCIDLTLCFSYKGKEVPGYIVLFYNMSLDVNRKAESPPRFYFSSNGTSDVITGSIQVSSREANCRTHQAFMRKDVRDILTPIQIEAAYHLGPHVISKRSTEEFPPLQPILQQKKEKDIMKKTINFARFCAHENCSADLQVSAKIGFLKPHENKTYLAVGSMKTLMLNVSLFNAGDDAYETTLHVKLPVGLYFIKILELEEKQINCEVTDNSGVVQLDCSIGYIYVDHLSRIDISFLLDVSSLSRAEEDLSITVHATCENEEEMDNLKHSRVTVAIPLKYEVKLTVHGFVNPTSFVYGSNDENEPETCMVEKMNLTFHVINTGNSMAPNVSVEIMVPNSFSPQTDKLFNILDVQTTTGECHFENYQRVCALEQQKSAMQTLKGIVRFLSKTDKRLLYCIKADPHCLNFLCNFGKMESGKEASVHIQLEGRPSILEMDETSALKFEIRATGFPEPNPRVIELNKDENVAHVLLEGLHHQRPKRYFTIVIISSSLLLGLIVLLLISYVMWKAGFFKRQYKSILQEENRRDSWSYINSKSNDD
Chain of Beta-2 adrenergic receptor (Homo sapiens) (P07550 whole entry, looked up): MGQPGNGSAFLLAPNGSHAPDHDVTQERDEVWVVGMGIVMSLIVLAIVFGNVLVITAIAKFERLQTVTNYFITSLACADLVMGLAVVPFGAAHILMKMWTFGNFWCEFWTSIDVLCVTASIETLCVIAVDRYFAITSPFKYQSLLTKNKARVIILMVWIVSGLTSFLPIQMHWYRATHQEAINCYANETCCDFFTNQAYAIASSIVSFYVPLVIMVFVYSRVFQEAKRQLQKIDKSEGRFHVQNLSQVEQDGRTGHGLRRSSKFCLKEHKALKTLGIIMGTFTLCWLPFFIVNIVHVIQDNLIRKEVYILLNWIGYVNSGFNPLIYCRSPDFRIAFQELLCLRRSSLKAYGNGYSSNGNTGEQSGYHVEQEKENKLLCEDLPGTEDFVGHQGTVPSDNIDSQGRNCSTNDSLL
Chain of Beta-adrenergic receptor kinase 1 (Homo sapiens) (P25098 whole entry, looked up): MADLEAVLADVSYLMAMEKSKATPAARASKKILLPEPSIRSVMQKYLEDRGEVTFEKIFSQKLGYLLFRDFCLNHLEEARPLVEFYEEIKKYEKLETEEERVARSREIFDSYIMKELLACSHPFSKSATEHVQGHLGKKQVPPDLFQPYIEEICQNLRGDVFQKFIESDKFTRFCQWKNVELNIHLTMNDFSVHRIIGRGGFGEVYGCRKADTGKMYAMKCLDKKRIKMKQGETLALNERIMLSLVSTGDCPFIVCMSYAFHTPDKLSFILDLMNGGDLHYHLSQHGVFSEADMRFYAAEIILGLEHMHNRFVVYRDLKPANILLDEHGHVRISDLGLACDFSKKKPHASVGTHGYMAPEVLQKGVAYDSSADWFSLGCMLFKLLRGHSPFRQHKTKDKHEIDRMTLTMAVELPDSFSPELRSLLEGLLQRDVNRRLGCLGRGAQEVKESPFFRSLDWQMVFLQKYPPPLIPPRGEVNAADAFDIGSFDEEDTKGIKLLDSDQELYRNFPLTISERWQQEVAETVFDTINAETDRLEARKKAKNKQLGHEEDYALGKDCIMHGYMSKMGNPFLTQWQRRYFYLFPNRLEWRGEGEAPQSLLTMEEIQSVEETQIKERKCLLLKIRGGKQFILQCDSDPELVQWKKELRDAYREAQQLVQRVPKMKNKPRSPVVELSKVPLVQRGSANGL
Chain of ATP-binding cassette sub-family B member 6 (Homo sapiens) (Q9NP58 whole entry, looked up): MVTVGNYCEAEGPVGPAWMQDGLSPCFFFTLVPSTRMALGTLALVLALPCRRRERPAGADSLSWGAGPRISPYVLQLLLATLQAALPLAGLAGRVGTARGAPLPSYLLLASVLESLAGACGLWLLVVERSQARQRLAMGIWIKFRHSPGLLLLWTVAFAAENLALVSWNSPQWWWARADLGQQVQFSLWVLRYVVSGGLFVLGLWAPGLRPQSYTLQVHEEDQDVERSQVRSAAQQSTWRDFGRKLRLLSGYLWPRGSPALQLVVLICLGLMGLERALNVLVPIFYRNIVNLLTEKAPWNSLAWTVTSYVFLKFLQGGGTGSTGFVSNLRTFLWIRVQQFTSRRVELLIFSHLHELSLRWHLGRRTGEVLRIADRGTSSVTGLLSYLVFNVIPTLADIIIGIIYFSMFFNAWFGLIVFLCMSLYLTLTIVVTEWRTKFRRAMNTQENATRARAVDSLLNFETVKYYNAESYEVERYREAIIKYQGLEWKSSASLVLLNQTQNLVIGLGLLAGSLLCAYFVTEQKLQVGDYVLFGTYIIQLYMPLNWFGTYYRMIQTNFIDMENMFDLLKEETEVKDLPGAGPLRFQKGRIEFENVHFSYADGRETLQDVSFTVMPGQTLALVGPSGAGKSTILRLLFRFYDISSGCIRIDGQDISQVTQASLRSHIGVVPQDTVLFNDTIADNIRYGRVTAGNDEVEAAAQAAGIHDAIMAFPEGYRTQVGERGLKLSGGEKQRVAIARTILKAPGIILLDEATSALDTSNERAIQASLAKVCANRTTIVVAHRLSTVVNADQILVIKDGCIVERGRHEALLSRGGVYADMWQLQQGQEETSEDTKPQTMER
Chain of AP-2 complex subunit beta (Homo sapiens) (P63010 whole entry, looked up, the tested form may be a part, one chain of several): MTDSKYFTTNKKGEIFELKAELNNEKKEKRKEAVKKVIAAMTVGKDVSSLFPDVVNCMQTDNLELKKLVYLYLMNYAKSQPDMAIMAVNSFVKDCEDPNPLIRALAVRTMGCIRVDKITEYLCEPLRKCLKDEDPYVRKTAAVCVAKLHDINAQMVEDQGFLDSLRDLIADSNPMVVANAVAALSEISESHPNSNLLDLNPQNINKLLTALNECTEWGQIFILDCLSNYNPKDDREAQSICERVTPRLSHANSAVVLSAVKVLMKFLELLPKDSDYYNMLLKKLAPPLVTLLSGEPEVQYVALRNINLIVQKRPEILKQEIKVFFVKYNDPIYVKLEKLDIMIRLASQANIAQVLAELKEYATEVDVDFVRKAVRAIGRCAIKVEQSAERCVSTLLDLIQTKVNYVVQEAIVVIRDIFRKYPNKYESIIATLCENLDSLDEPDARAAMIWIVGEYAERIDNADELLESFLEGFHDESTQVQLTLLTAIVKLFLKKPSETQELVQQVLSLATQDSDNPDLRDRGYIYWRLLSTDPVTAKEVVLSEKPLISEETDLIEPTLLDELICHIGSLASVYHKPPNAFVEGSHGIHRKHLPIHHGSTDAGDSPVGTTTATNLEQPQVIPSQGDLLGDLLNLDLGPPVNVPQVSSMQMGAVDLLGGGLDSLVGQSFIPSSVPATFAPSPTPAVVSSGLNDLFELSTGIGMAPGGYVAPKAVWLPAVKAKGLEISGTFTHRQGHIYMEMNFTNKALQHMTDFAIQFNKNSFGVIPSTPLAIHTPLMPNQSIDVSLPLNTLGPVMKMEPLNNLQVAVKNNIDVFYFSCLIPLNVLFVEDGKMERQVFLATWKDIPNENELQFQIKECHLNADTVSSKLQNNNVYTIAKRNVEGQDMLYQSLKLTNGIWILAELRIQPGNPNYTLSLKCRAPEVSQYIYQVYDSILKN

Compound	percent of DMSO control GFP [1]	GFP response vs DMSO [2]	percent response of DMSO control [3]	GFP response vs DMSO [4]	GFP response, % of DMSO [5]	double positive events [6] [%]	vesicle binding response [6]	inhibition [7]	superoxide response (% of plate) [8]	aptamer binding inhibition [9]	response [10]	inhibition [11]	response [12]	binding (% of control) [13]	efflux inhibition (fraction of control) [14]	inhibition [15]	differentiation response [16]
COc1cccc(N2C(=O)CC(c3c[nH]c4ccccc34)C2=O)c1 (stereo not given)	108% (inactive)	103% (inactive)	110% (inactive)	106% (inactive)	97.1% (inactive)	61.9	159% (inactive)	-42.6% (inactive)	95.3% (inactive)	1% (inactive)	12% (inactive)	10% (inactive)	-0.64% (inactive)	105% (inactive)	0 (inactive)	-26% (inactive)	-13.3% (inactive)
COC(=O)c1[nH]c2ccc(C)cc2c1NC(=O)CN1CCc2cc(OC)c(OC)cc2C1	106% (inactive)	111% (inactive)	117% (inactive)	103% (inactive)	105% (inactive)	63.8	296% (inactive)	-11.8% (inactive)	130% (inactive)	4% (inactive)	10.4% (inactive)	-5.24% (inactive)	-3.57% (inactive)	101% (inactive)	0.5 (active)	24% (inactive)	-10.4% (inactive)
CCCNC(C)C(=O)Nc1ccccc1C (stereo not given)	100% (inactive)	101% (inactive)	101% (inactive)	92.6% (inactive)	103% (inactive)	60.4	130% (inactive)	-15.8% (inactive)	96.4% (inactive)	2% (inactive)	2.61% (inactive)	-0.33% (inactive)	4.59% (inactive)	102% (inactive)	-0.16 (inactive)	-3% (inactive)	-7.5% (inactive)
COc1cc(CO)ccc1OCc1nnnn1-c1ccc(C)cc1	102% (inactive)	105% (inactive)	102% (inactive)	95.9% (inactive)	101% (inactive)	58.4	163% (inactive)	2.93% (inactive)	107% (inactive)	-1% (inactive)	6.38% (inactive)	-5.08% (inactive)	10.4% (inactive)	97.3% (inactive)	0.64 (active)	-8% (inactive)	-1.65% (inactive)
CN1C(C(=O)Nc2ccccn2)=C(O)c2sccc2S1(=O)=O	102% (inactive)	97.7% (inactive)	105% (inactive)	93.7% (inactive)	102% (inactive)	63.2	168% (inactive)	-2.43% (inactive)	113% (inactive)	-6% (inactive)	4.21% (inactive)	6.73% (inactive)	4.48% (inactive)	96% (inactive)	0.035 (inactive)	9% (inactive)	4.2% (inactive)
COc1ccc(-c2c[n+](CC(=O)OC3CC(C)CCC3C(C)C)c3n2CCC3)cc1 (stereo not given)	99.5% (inactive)	105% (inactive)	102% (inactive)	97% (inactive)	98.6% (inactive)	57.8	42.8% (inactive)	5.61% (inactive)	97.3% (inactive)	-6% (inactive)	-0.25% (inactive)	-5.29% (inactive)	8.78% (inactive)	108% (inactive)	0.28 (inactive)	6% (inactive)	-3.11% (inactive)
O=C(/C=C/c1ccccc1)NCC1(c2ccccc2)CCOCC1	101% (inactive)	104% (inactive)	101% (inactive)	117% (inactive)	103% (inactive)	64.3	255% (inactive)	-18.2% (inactive)	99.2% (inactive)	-1% (inactive)	-8.35% (inactive)	63.9% (active)	-9.57% (inactive)	97% (inactive)	-0.21 (inactive)	3% (inactive)	-15.2% (inactive)
CC(C)N1C(=O)/C(=C\c2nc3ccccc3c(=O)[nH]2)c2ccccc21	103% (inactive)	106% (inactive)	103% (inactive)	128% (inactive)	93.8% (inactive)	60.8	157% (inactive)	-7.25% (inactive)	125% (inactive)	6% (inactive)	32.8% (inactive)	-10.5% (inactive)	-1.63% (inactive)	101% (inactive)	-0.1 (inactive)	6% (inactive)	-21.6% (inactive)
Cc1c(Cc2ccccc2)c(=O)oc2c(CN(C)C)c(O)c(Cl)cc12	98.2% (inactive)	108% (inactive)	94.2% (inactive)	92.7% (inactive)	98% (inactive)	61.8	358% (inactive)	0.58% (inactive)	98.2% (inactive)	3% (inactive)	-3.4% (inactive)	0.49% (inactive)	0.93% (inactive)	99.3% (inactive)	-0.39 (inactive)	2% (inactive)	-5.62% (inactive)
CC(C)=CCC/C(C)=C/CC/C(C)=C/CC/C(C)=C/CC1=C(C)C(=O)c2ccccc2C1=O	98.2% (inactive)	105% (inactive)	101% (inactive)	121% (inactive)	116% (inactive)	58.9	205% (inactive)	-7.08% (inactive)	102% (inactive)	2% (inactive)	-16% (inactive)	-12.1% (inactive)	-1.04% (inactive)	99.2% (inactive)	-0.09 (inactive)	-4% (inactive)	-6.96% (inactive)
